Assay results: PubChem BioAssay AID624405 (Broad Institute, 2012)
Screen size: about 1,900 compounds; about 250 (13%) were called active. About 4% were inconclusive and are not listed.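 How the source made its calls: active means fitted curve reaches 40% rescue activity at or below the top valid dose, in every test run; inconclusive means test runs disagree, some active and some inactive; inactive means every run misses the threshold or moves the wrong way.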 These entries were drawn from the full list. Results with a measured potency or affinity are listed apart.

Test: rescue of simvastatin-induced ATP loss – cell-based, C2C12 myotubes, ATP luminescence, cherry pick, dose response (AID 624405);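 further: myotubes are challenged with simvastatin at 10 µM to lower ATP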
Details: 48 h, scaled: DMSO wells 0, geranylgeraniol wells 100; series mostly up to 19.5 µM

Question: With `C[C@@H]1CCCCO[C@@H](CN(C)S(=O)(=O)c2cccs2)[C@@H](C)CN([C@@H](C)CO)C(=O)c2cc(NC(=O)Nc3ccc(F)cc3)ccc2O1` as the molecule, how does the outcome read?
Answer: The outcome was “inactive”.

Question: Which outcome does the source give for `C[C@@H]1CCCCO[C@H](CN(C)C(=O)NC2CCCCC2)[C@H](C)CN([C@@H](C)CO)C(=O)c2cc(NS(=O)(=O)c3cccs3)ccc2O1` here?
Answer: The outcome was “inactive”.

Question: Which outcome does the source give for `Cc1cc(S(=O)(=O)Nc2nc(CN3CCOCC3)nc3sc4c(c23)CCCC4)ccc1F` here?
Answer: Its outcome is “inactive”.

Question: With `C[C@H]1CN([C@@H](C)CO)C(=O)Cc2cc(NC(=O)Cc3ccccc3)ccc2O[C@@H]1CN(C)Cc1ccc(Cl)c(Cl)c1` as the molecule, how does the outcome read?
Answer: Its outcome is “inactive”.

Question: For `C[C@H]1CN([C@@H](C)CO)C(=O)Cc2cc(NC(=O)CCCCCC(=O)Nc3ccccc3N)ccc2O[C@@H]1CN(C)Cc1ccc(Cl)c(Cl)c1`, which outcome is on record?
Answer: The outcome was “inactive”.

Question: For `CC1CCCCN1S(=O)(=O)c1ccc(C(=O)Nc2sccc2C(N)=O)cc1` (stereo unspecified), which outcome is on record?
Answer: Its outcome is “inactive”.

Question: Which outcome does the source give for `O=C(CNC(=O)c1ccc(Br)cc1)N/N=C/c1cccnc1` here?
Answer: Its outcome is “inactive”.

Question: Which outcome does the source give for `C[C@@H]1CCCCO[C@@H](CN(C)CC2CCCCC2)[C@@H](C)CN([C@H](C)CO)C(=O)c2cc(NC(=O)Nc3ccc4c(c3)OCO4)ccc2O1` here?
Answer: Its outcome is “inactive”.

Question: With `C[C@@H]1CN([C@H](C)CO)C(=O)c2cc(NC(=O)Nc3ccc(C(F)(F)F)cc3)ccc2O[C@H]1CN(C)Cc1ccc(C(=O)Nc2ccccc2N)cc1` as the molecule, how does the outcome read?
Answer: The outcome was “inactive”.

Question: For `C[C@H](CO)N1C[C@H](C)[C@H](CN(C)Cc2ccc(C(=O)Nc3ccccc3N)cc2)Oc2ccc(NC(=O)Nc3ccc(C(F)(F)F)cc3)cc2C1=O`, which outcome is on record?
Answer: The outcome was “inactive”.

Question: With `C[C@@H]1CN([C@@H](C)CO)C(=O)c2cccc(NC(=O)c3nc4ccccc4s3)c2O[C@H]1CN(C)Cc1ccc(C(=O)Nc2ccccc2N)cc1` as the molecule, how does the outcome read?
Answer: Its outcome is “inactive”.

Question: Which outcome does the source give for `C[C@@H]1CN([C@@H](C)CO)C(=O)c2cccc(NC(=O)Nc3ccccc3)c2O[C@H]1CN(C)Cc1ccc(C(=O)Nc2ccccc2N)cc1` here?
Answer: Its outcome is “inactive”.

Question: With `C[C@@H]1CN([C@@H](C)CO)C(=O)c2cc(NC(=O)Nc3ccc(C(F)(F)F)cc3)ccc2O[C@@H]1CN(C)Cc1ccc(C(=O)Nc2ccccc2N)cc1` as the molecule, how does the outcome read?
Answer: Its outcome is “inactive”.

Question: Which outcome does the source give for `C[C@@H]1CN([C@H](C)CO)C(=O)c2cccc(NC(=O)c3nc4ccccc4s3)c2O[C@@H]1CN(C)C(=O)Nc1cccc2ccccc12` here?
Answer: The outcome was “inactive”.

Question: Which outcome does the source give for `C[C@H]1CN([C@@H](C)CO)C(=O)c2cc(NC(=O)Nc3ccc(C(F)(F)F)cc3)ccc2O[C@H]1CN(C)Cc1ccc(C(=O)Nc2ccccc2N)cc1` here?
Answer: Its outcome is “inactive”.

Question: Which outcome does the source give for `C[C@@H]1CN([C@H](C)CO)C(=O)c2cccc(NC(=O)C3CCOCC3)c2O[C@@H]1CN(C)Cc1ccc(C(=O)Nc2ccccc2N)cc1` here?
Answer: The outcome was “inactive”.
